Experimental data: ChEMBL document CHEMBL3988442, “University of Dundee, Small-Polar-MMV Screening Library” (2021)
Among all 85,000 compounds or so, about 440 (0.52%) showed an effect of 50% or more. What follows is part of a selection rich in strong results, with near analogues and random picks from the rest.

Assay: In vitro enzyme assay to detect hydrolysis of chlorophenol red-beta-D-[…] directly proportional to the number of Toxoplasma stably expressing beta-galactosidase
Type: functional, organism-based, Toxoplasma gondii
Parameters: scale not given: in the data most compounds retested in dose-response had high values

SMILES	Percent Effect (50 µM)	Percent Effect (10 µM)
CC(=O)c1ccc(F)cc1NCC(=O)NC1CC1	5.192%	–
Cc1csc(S(=O)(=O)NCCCOCC2CCCO2)n1 (configuration not stated)	-3.897%	–
CCC(=O)NC1CCCN(Cc2noc(C)n2)C1 (configuration not stated)	11.52%	–
CCC(C)C(=O)Nc1ccc(C(=O)N2CCCC2)cc1 (configuration not stated)	-4.343%	–
Cn1cc(N2CC3(CCN(Cc4nccs4)CC3)OCC2=O)cn1.O=C(O)C(F)(F)F	–	66.73%
O=C(O)C(F)(F)F.O=C([C@@H]1CCO[C@@H]2CCN(Cc3ccc(F)cc3)C[C@H]21)N1CCCCO1	–	73.44%
Cc1nnc(NCc2cccc(OCC3CCCO3)c2)c(C#N)c1C (configuration not stated)	–	91.1%
CCC(CNC(=O)c1ccoc1)N1CCCC1 (configuration not stated)	9.191%	–
Cc1nc(C2CCNCC2)cc(N(C)Cc2cc3cc(F)ccc3[nH]2)n1	–	63.01%
OCC1(Cc2ccccc2F)CCCNC1 (configuration not stated)	2.008%	–
CCOc1ccc(C(=O)N2CCC(N)CC2)cc1	56.89%	–
CN(C)CCNCC1CCOC(C)(C)C1 (configuration not stated)	–	12.77%
O=C(NCC1CCCO1)c1cnn2cccnc12 (configuration not stated)	-4.539%	–
NCc1cccc(C(F)(F)F)n1	30.32%	–
Cc1cc(C(=O)NCc2cccn2C)nn1C	–	1.66%
O=S(=O)(c1ccc2c(c1)OCCO2)N1CCc2ccccc2C1	–	3.262%
Cc1noc(C)c1C(=O)NC1CCN(CC2CC2)CC1	-0.3877%	–
COc1cccc(NC(=O)C(C)Sc2nnnn2C)c1 (configuration not stated)	-3.512%	–
CC(NC(=O)NCCOc1ccc(Cl)cc1)c1nncn1C (configuration not stated)	–	2.548%
CCn1nc(C)c2nnn(CC(=O)Nc3cccc(F)c3)c(=O)c21	–	-2.626%
O=C(N1CCC(Oc2ccncc2)C1)C1(c2cccc(F)c2)CC1 (configuration not stated)	–	4.06%
Cc1ccoc1C(=O)NC1CCN(Cc2ccccc2C#N)CC1	–	-1.883%
CC(=O)NCCCNCc1ccc(Cl)c2cccnc12	–	-6.901%
CN1CCOC(C(=O)N(C)Cc2cccc(O)c2)C1 (configuration not stated)	-4.809%	–
Cc1nccn1CCNc1cc(C2CC(O)C2)ncn1 (configuration not stated)	47.03%	–

SMILES	Percent Effect (50 µM)	Percent Effect (10 µM)
CCCNS(=O)(=O)c1cc2c3c(c1)c(C)cc(=O)n3CCC2	–	-12.19%
CCCOc1ccc(Cl)cc1NC(=O)NCCC(=O)N(C)C	–	15.25%
NC1CCC(N2C(=O)CCC2=O)CC1 (configuration not stated)	15.63%	–
Cc1nn(C)c2c(N3CCC(C)CC3)nc(C3CC3)nc12	–	6.306%
CC(C)c1nc2c(n1C)CCN(Cc1cccc(C(N)=O)c1)C2	–	-1.993%
CCOC(=O)NCCC(=O)N1CCCCCC1	12.12%	–
CC(C)C(NC(=O)Cn1cnnn1)c1cccs1 (configuration not stated)	19.15%	–
OCCNc1nc2ccccc2s1	92.76%	–
CCC(C)(CC)NC(=O)Nc1cnn(CCOC)c1	-4.406%	–
Cn1cc(C(O)CN)cn1 (configuration not stated)	1.018%	–
Cn1ncc2c(N3CCS(=O)(=O)CC3)nc(-c3cccnc3)nc21	–	6.498%
O=S(=O)(NCC1(O)CCOc2ccccc21)c1ccc(Br)s1 (configuration not stated)	–	53.2%
CN(Cc1cnn(C)c1)C(=O)CN1CCCC(Cn2cncn2)C1 (configuration not stated)	–	96.23%
Cc1cccnc1[C@]1(O)CC[C@H]2CN(Cc3cccc(Cl)c3Cl)C[C@H]21.O=C(O)CC(O)(CC(=O)O)C(=O)O	–	10.13%
CCNc1ncc2c(n1)CN(c1cccc(OC)c1)C2=O	–	76.16%
O=C1NCCN1CCNc1cc(C2CC(O)C2)ncn1 (configuration not stated)	17.22%	–
CC(NC(=O)NCCCN1CCCCCC1=O)c1nncn1C (configuration not stated)	–	20.07%
COCCN(CC(=O)N(C)C)c1ncccn1	1.212%	–
CC(C)CNc1cc(-c2c[nH]nc2C2CCN(C(=O)C3CC3)C2)ccn1 (configuration not stated)	–	86.59%
CCC(C)NC(=O)NC1CCN(c2ccccn2)CC1 (configuration not stated)	-18.28%	–
N#CCCNC(=O)CN1CCCCCC1	-10.45%	–
CS(=O)(=O)N[C@H]1CN(c2ccncc2F)C[C@@H]1C1CC1	3.462%	–
O=C(CSc1nnc(-c2ccccc2F)o1)NC1CC1	-13.11%	–
CC(C)(C)NCC(=O)Nc1ccc(Cl)cn1	-9.06%	–
Cc1cc(NC(=O)c2ccc(F)cc2)[nH]n1	-8.221%	–

SMILES	Percent Effect (50 µM)	Percent Effect (10 µM)
Cc1nc2cc(C3CCN(Cc4cccc(F)c4F)C3)nn2c(O)c1C.O=C(O)CC(O)(CC(=O)O)C(=O)O (configuration not stated)	–	49.65%
CC(O)CNCc1ccc(OCc2ccc3c(c2)OCCO3)cc1.Cl (configuration not stated)	–	-0.2514%
Cc1cc(C(=O)O)cc(S(=O)(=O)Nc2ccc3c(c2)OCCO3)c1C	–	-2.504%
Nc1cc(-c2c[nH]nc2C2CCCCN2C(=O)C2CCCC2)ccn1 (configuration not stated)	–	-17.94%
COc1cccc(-c2noc(C3CCN(Cc4ccccc4C)C3)n2)c1.Cl (configuration not stated)	–	42.09%
Cc1ccc(C(=O)NCC(C)(C)N(C)C)cn1	-0.683%	–
CCN1C[C@H]2CCN(C(C)=O)CC[C@H]2S1(=O)=O	–	-1.674%
NS(=O)(=O)c1ccc(Sc2ccc(F)cc2F)nc1	-8.713%	–
NCC1Cc2cc(Oc3cc(F)c(CN4CCCC4)c(F)c3)ccc2O1 (configuration not stated)	–	54.73%
Cc1nc2c(c(NCc3ccc(N)nc3)n1)CCCC2	50.4%	–
C[C@@H](CO)NC(=O)NCC1CCN(CC(F)(F)F)CC1	-3.478%	–
Cn1ncnc1CCNc1cc(C2CC(N)C2)ncn1 (configuration not stated)	22.67%	–
Cc1noc(C)c1CNC(=O)c1csc(S(N)(=O)=O)c1	-3.715%	–
NC(=O)c1cccc(CN2CCc3c(ncn3C3CC3)C2)c1	–	83.44%
O=C(CN1CCCCC1)N1CCCCC1	1.789%	–
COc1ncccc1-c1csc(NCCSC)n1	98.47%	–
O=C(Nc1nncs1)c1cccc(O)c1	-14.91%	–
CCN(CCO)Cc1ccc(Br)c2cccnc12	–	72.7%
O=C1CCCCN1c1ccc(S(=O)(=O)NC2CC2)cc1	98.35%	–
CC(CCO)CNS(=O)(=O)c1ccccc1F (configuration not stated)	13.76%	–
CNC(=O)Cc1noc(CCc2cccc(F)c2)n1	-4.248%	–
CCCc1cc(=O)[nH]c(C(C)(N)CC)n1 (configuration not stated)	0.6774%	–
c1cn(C2CCNC2)nn1 (configuration not stated)	-13.42%	–
CN(C)C(=O)Nc1cc(F)cc(F)c1	57.68%	–
Nc1ncccc1C(=O)NCc1cccc(Cl)c1	–	10.41%

SMILES	Percent Effect (50 µM)	Percent Effect (10 µM)
C=C(C)C(C)(C)C(=O)N[C@@H]1COCC[C@H]1O	16.24%	–
NC(=O)c1ccc(OCC(=O)c2ccccc2F)cc1	-5.248%	–
Clc1ccc(CSc2cnn[nH]2)s1	-14.75%	–
OC1(Cc2ccccc2F)CCNC1 (configuration not stated)	78.69%	–
Cn1ccc2ccc(NS(=O)(=O)C3CC3)cc2c1=O	65.83%	–
Cc1ccc(CN(CCO)C(=O)c2cscn2)cc1	-0.4723%	–
CCn1nc(C)c2nnn(CC(=O)Nc3ccccc3)c(=O)c21	–	1.414%
Cc1ccc(F)c(NC(=O)N2CCOCC2CO)c1 (configuration not stated)	2.099%	–
CN(CCC1CCCO1)Cc1ccc(N(C)C)nc1 (configuration not stated)	6.718%	–
CN1Cc2ccccc2CC1=O	-6.86%	–
Brc1cc2c(cc1CN1CCCNCC1)OCO2	-4.823%	–
Cn1cc(Br)c(CO)n1	1.484%	–
Cn1nnc2c1C(COCC1CC1)CN(C(=O)Cc1cccs1)C2 (configuration not stated)	–	56.28%
O=C(NCCNc1ncccn1)C1CC(=O)N(Cc2ccco2)C1 (configuration not stated)	–	18.03%
Cc1c[nH]nc1C1CCN(C(=O)C2CCC2)CC1	–	14.73%
CC(C)c1ccn(C)n1	1.261%	–
COc1ccc(S(=O)(=O)Nc2cnc(N(C)C)nc2)cc1	–	-8.947%
NCCS(=O)(=O)NCc1ccccc1	-6.39%	–
COCC(C)(CCO)NCc1cccc(F)c1 (configuration not stated)	2.377%	–
O=C(c1cc(C2CC2)n[nH]1)N1CCCC(O)(CO)CC1 (configuration not stated)	4.237%	–
CC(=O)Cc1ccn(C(C)C)n1	-14.04%	–
NCC(O)c1ccc(-c2ccccc2)cc1 (configuration not stated)	100.3%	–
OCc1ccccc1CC1CCNCC1	2.025%	–
O=C(CNC(=O)c1cccs1)c1ccccc1	-23.7%	–
NCC(CO)Cc1ccc(F)c(F)c1 (configuration not stated)	20.05%	–

SMILES	Percent Effect (50 µM)	Percent Effect (10 µM)
Clc1ccccc1C1(c2ccnc(C3CC3)n2)CCNCC1	–	61.01%
COc1cccc2ccc(CN3CC[C@@H](O)C3)nc12	11.26%	–
CC(C)NC(=O)c1ccc(N2CCCCC2=O)cc1	19.08%	–
O=c1cc(Cn2ccnc2)nc2n1CCCN(Cc1ccco1)C2	–	-0.8368%
Cc1nn(C)cc1C(=O)N1CCOC2(CCCC2)C1	5.531%	–
CCC(C)C(=O)NCCCn1nc(C)cc1C (configuration not stated)	–	6.68%
COCC1CN(Cc2ccc(C)s2)Cc2nnn(C)c21.O=C(O)C(F)(F)F (configuration not stated)	–	3.713%
O=C(N1CCCC(n2cncn2)C1)C1(c2cccc(F)c2)CC1 (configuration not stated)	–	-9.535%
NCc1cccc(-c2ccccn2)n1	73.75%	–
COC[C@H]1CCC[C@H]1NC(=O)CCn1cncn1	1.07%	–
Cn1ncc2c(N3CCC3)nc(-c3ccncc3)nc21	–	-3.528%
COCC(N)c1ccccc1 (configuration not stated)	3.787%	–
Cc1cc(C(=O)Nc2cn(C)cc(Br)c2=O)[nH]n1	-6.695%	–
O=C(NCCCn1cccn1)N1CCSCC1	12.95%	–
O=C(NCCSC1CCCC1)c1cnccn1	–	0.9702%
C[C@H](N)c1ccc(Cl)s1	6.702%	–
COc1csc(-c2cc(N)[nH]n2)c1	7.911%	–
Cn1cnc2c1CCN(Cc1cccc(C(N)=O)c1)C2	–	1.729%
NS(=O)(=O)c1ccc2c(c1)N(CC(=O)NC1CC1)CC2	3.074%	–
Cc1cc(NC(=O)COc2ccc3c(c2)OCO3)no1	15.18%	–
COCCCNc1ccc(Br)cn1	6.813%	–
CCCn1ncc(-c2ccnc(NC3CC(C)(C)NC(C)(C)C3)n2)c1C	–	50.73%
